In PubChem BioAssay AID743361 (Molecular Libraries Program, Specialized Chemistry Center, …, 2014):
A number with no mark means an inactive call. The source made the active and inactive calls. No rule for the calls is given here.

Experiment: Rhodamine 123 quenching counterscreen activity, dose response, counter-screen for mtPTP inhibitor project, biochemical, dry powder samples, uHTS hits, fluorescence (AID 743361)
Conditions: Rhodamine 123 fluorescence quenching counterscreen, cell-free

| Structure (SMILES) | IC50 |
| --- | --- |
| O=C(Nc1ccc(N2CCCCC2)cc1)c1cccc(OCc2ccccc2)c1 | > 100 µM |
| O=C(Nc1ccc(CN2CCCCC2)cc1)c1cccc(OCc2ccccc2)c1 | 55.4 µM (active) |
| CCCc1cc(C(=O)Nc2c(F)cc(F)cc2Br)no1 | > 100 µM |
| O=S(=O)(Nc1ccc(CCN2CCCCC2)cc1)c1cc(Cl)cc(Cl)c1 | > 100 µM |
| O=C(Nc1cccc(Cl)c1)c1cc(-c2cccc(O)c2)on1 | > 100 µM |
| COc1ccc(Cl)cc1S(=O)(=O)Nc1ccc(CCN2CCN(C)CC2)cc1 | > 100 µM |
| COc1ccc(Cl)c(C(=O)Nc2ccc(CN3CCN(C)CC3)cc2)c1 | > 100 µM |
| O=C(Nc1cc(Cl)cc(Cl)c1)c1cc(-c2cccc(O)c2)on1 | > 100 µM |
| O=C(Nc1ccccc1OCc1ccccc1)c1cc(-c2cccc(O)c2)on1 | > 100 µM |
| O=C(Nc1ccc(CN2CCCCC2)cc1)c1cc(Cl)ccc1O | > 100 µM |
| COc1ccc(Cl)cc1C(=O)Nc1ccc(CN2CCN(C)CC2)cc1 | > 100 µM |
| COc1ccc(NC(=O)c2cc(Cl)cc(Cl)c2OC)cc1 | > 100 µM |
| COc1ccc(Cl)cc1C(=O)Nc1ccc(CN2CCOCC2)cc1 | > 100 µM |
| CC1CCN(CCCC(=O)c2ccc(Br)cc2)CC1 | > 100 µM |
| COc1ccc(Cl)cc1C(=O)Nc1ccccc1 | > 100 µM |
| COc1ccc(Cl)cc1S(=O)(=O)Nc1ccc(CCN2CCCCC2)cc1 | > 100 µM |
| COc1ccc(Cl)c(C(=O)Nc2ccc(CCN3CCOCC3)cc2)c1 | > 100 µM |
| O=C(Nc1ccc(Cl)cc1)c1cc(-c2ccccc2)on1 | > 100 µM |
| COc1ccc(Cl)cc1S(=O)(=O)Nc1ccc(CN2CCN(C)CC2)cc1 | > 100 µM |
| COc1ccc(Cl)cc1C(=O)Nc1ccc(CN2CCNCC2)cc1 | > 100 µM |
| COc1ccc(Cl)cc1C(=O)Nc1ccc(N2CCN(C)CC2)cc1 | > 100 µM |
| CN1CCN(c2ccccc2NC(=O)c2ccc(OCc3ccccc3)cc2)CC1 | > 100 µM |
| COc1ccc(Cl)cc1C(=O)Nc1ccc(N(C)C)cc1 | > 100 µM |
| CN1CCN(Cc2ccc(NS(=O)(=O)c3ccc(F)c(Cl)c3)cc2)CC1 | > 100 µM |
| O=S(=O)(Nc1ccc(CN2CCCCC2)cc1)c1cc(Cl)cc(Cl)c1 | > 100 µM |
| COc1ccc(Cl)c(C(=O)Nc2cccc(CN3CCN(C(=O)OC(C)(C)C)CC3)c2)c1 | > 100 µM |
| O=C(Nc1ccc(Br)cc1)c1cc(C2CC2)on1 | > 100 µM |
| CCc1ccccc1NC(=O)c1cc(-c2ccccc2)on1 | > 100 µM |
| Cc1ccc(Cl)cc1NC(=O)c1cc(-c2cccc(O)c2)on1 | > 100 µM |
| CN1CCN(c2ccc(Cl)cc2NC(=O)/C=C/c2cccc(F)c2)CC1 | > 100 µM |
